# USP2a inh: USP2a (human) protease inhibition | O75604 | USP2 core, Ub-CHOP2 coupled fluorogenic reporter, 485/531 | Potency, µM (top dose mostly 38.3 µM), for the others: top-dose activity change, negative = inhibition, hits mostly inhibitors | 330,000 compounds, 0.01% hits | AID 463254;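 note: plate controls were DMSO wells for no effect and full inhibition by NEM control for full effect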
# Target sequence (O75604 whole entry, looked up): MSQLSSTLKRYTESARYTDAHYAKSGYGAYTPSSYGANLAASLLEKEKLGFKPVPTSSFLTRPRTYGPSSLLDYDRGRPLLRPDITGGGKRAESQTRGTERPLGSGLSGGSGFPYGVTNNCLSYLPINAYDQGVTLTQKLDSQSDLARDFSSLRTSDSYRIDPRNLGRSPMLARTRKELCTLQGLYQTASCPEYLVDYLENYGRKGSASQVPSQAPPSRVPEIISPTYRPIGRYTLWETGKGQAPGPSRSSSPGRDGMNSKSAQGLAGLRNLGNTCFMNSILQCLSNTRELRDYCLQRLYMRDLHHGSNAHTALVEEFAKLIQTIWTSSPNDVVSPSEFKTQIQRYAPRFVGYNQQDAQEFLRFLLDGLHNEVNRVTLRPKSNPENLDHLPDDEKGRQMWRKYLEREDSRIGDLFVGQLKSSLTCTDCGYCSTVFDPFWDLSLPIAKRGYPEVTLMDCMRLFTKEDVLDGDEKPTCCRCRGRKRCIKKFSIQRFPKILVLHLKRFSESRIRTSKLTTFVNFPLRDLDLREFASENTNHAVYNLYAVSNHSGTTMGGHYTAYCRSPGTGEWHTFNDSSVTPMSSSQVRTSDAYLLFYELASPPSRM
#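 Deubiquitinase activity read as fluorescence (485/531 nm) after Ub-CHOP2 cleavage activates the enterokinase reporter on its substrate; USP2 core 10nM, Ub-CHOP2 and substrate 25nM each, 30min compound preincubation then 60min RT; data normalized to NEM, curves fitted.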
# Eya2 inh: inhibitors of human Eya2 phosphatase activity. O00167. recombinant Eya2, OMFP fluorescence dephosphorylation (OMFP is methylfluorescein phosphate). Potency, µM (highest dose often 76.9 µM), without a hit: at the highest dose activity, negative = inhibition, usual class: inhibitors. 330,000 compounds, 0.006% hits; note: % is set by controls: 0 for no effect and ±100 for the full control effect
#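 Eya2 protein (added as 0.2 uM solution) was preincubated with compound for 10 min at ambient temperature in 50 mM HEPES pH 7.5, 50 mM NaCl, 5 uM MgCl2, 0.05% BSA, 1 mM DTT. OMFP (added at 50 uM) then reacted 10 min; fluorescence read at 485/525 nm.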
# ClpP mod: qHTS Assay for Activators of ClpP; 340,000 compounds, 1.9% hits; Potency, µM (top dose mostly 57.5 µM), without a hit: at the highest dose activity change, negative = active; AID 651965, 2013; purified B. subtilis ClpP, FRET peptide cleavage, 20 min; active = well fitted falling curve with a large enough effect; inconclusive = small, poorly fitted or top-dose-only effect; inactive = no such curve, though single readings can be large or run the other way; note: the source files actives as falling curves though it sought activators and does not explain the sign; nearly all actives have a fitted effect of over 65% in size
#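 FRET quenching reversal measured ClpP activation: 10 microg/mL B. subtilis ClpP at pH 8 with the FRET-FV decapeptide, read at 430 nm after 320 nm excitation. The 20-min minus 0-min signal was scaled between DMSO/no-enzyme wells and ADEP (5.8 microM final).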
# GALK inh: blocks human galactokinase activity; Purified GALK, Kinase-Glo residual ATP luminescence; Potency, µM (titrated, usually from 57.5 µM), for the others: at the highest dose activity change, negative = inhibition, hits mostly inhibitors; 270,000 compounds, 0.007% hits; AID 1868; note: % is set by controls: 0 for no effect and ±100 for the full control effect
#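 The enzyme phosphorylates galactose (100 uM) using ATP (35 uM); inhibition is detected as higher residual ATP, quantified by bioluminescence after 1 h reaction at room temperature, pH 8.0.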
# The depositor's hits bear a star; ? = inconclusive; nt = not tested or not shown; ! = not active in a repeat. The full list was thinned out, with hits kept by preference. Unless noted, calls come from the whole dose curve; as a rule, active = well fitted inhibition curve with a large enough effect; inconclusive = small, poorly fitted or top-dose-only effect, or effect the other way; inactive = flat fitted curve, though single readings scatter. Potency is the fitted concentration of half-maximal effect.
SMILES,USP2a inh,Eya2 inh,ClpP mod,GALK inh
C=COC(=O)CSc1nc(-c2cccs2)ccc1C#N,1%,5%,28µM*,5%
CCOc1cc(Br)c(CC(=O)O)cc1OCC,4%,-9%,-3%,-3%
O=C(CCC1N=C2c3ccccc3N=C(SCc3cccc(Cl)c3)N2C1=O)NCc1ccco1 (stereo not given),-2%,4%,35µM*,2%
COc1cnc(-c2ccccn2)nc1Sc1ccc(Cl)cc1,-1%,-15%,-1%,-1%
Cc1ccc(S(=O)(=O)N2[C@@H](c3ccccc3F)C(C(=O)O)=CC[C@H]2c2ccc(Cl)c(Cl)c2)cc1,11µM*,?,0%,nt
CCOC(=O)c1c(NC(=O)C2CCCO2)sc(C(N)=O)c1C (stereo not given),-6%,-5%,28µM*,1%
CCn1c(C)c(C)c2cc(C(=O)Nc3cccc(Cl)c3)ccc21,2%,-9%,?,nt
CC(Oc1ccccc1F)C(=O)Nc1ccc(-c2nc3ccccc3s2)cc1 (stereo not given),nt,nt,3.2µM*,nt
CCOC(=O)C1CCN(S(=O)(=O)c2ccc(-c3nc4ccccc4s3)s2)CC1,2%,19%,25µM*,-1%
COc1ccc(CCNC(=O)C(F)(F)F)cc1S(N)(=O)=O,nt,nt,1%,nt
COc1ccc(CCn2c(=O)[nH]c3cc(C(=O)N4CCN(c5ccccn5)CC4)ccc3c2=O)cc1OC,2%,9%,11µM*,0%
CCCCC(=O)Nc1cccc(-c2cn3ccccc3n2)c1,0%,-1%,28µM*,-1%
O=C(O)c1sc2cc(C(F)(F)F)cnc2c1-c1ccccc1,0%,17%,-5%,-1%
CN1CCN(C(=O)Cn2c(-c3cccs3)cc3ccccc32)CC1,nt,nt,28µM*,nt
CCCCOC(=O)Nc1nnc(/C=C/c2ccc(OC)cc2)s1,2%,-8%,32µM*,0%
CCOc1cc(C2Nc3ccccc3C(=O)N2c2ccccc2)ccc1O (stereo not given),1%,-10%,?,3%
COC(=O)c1ccc2c(=O)[nH]c(CCl)nc2c1,-1%,-7%,nt,5%
CCOCCCNC(=O)Cn1ncc2c(=O)oc3ccccc3c21,3%,-2%,2%,-1%
COc1ccc(CNc2oc(-c3ccc(COc4ccc(Cl)cc4)o3)nc2C#N)cc1,nt,nt,13µM*,nt
COc1cc2c(cc1NS(=O)(=O)N1CCCC1)oc1ccccc12,-1%,-3%,25µM*,-2%
N#CCSc1n[nH]c2nc3c(c(=O)n12)C1(CCCC1)Cc1ccccc1-3,-4%,14%,16µM*,3%
COC(=O)C[C@H]1c2cc(F)ccc2S(=O)(=O)N1c1ccc(N(C)C)cc1,nt,nt,-1%,nt
COC(=O)c1cc(OC)c(OC)cc1NC(=O)CN1CCCCC1,0%,7%,-16%,-5%
COc1ccc(-c2nnc(NC(=O)CSc3ccccc3)s2)cc1OC,13%,-5%,22µM*,1%
COc1ccc(NC(=O)c2oc3ccc(S(=O)(=O)N(C)C4CCCCC4)cc3c2C)cc1,nt,nt,-20%,nt
SMILES,USP2a inh,Eya2 inh,ClpP mod,GALK inh
CC1(C)C(=O)OC(c2cccn2-c2ccc([N+](=O)[O-])cc2)C(C)(C)C1=O (stereo not given),3%,3%,1%,0%
Cc1ccc(-c2nc3cc(NC(=O)C(C)C)ccc3o2)cc1,0%,-17%,14µM*,2%
COc1ccccc1N1CCN(CC(O)COc2ccc3c(C)cc(=O)oc3c2)CC1 (stereo not given),8%,-7%,16µM*,0%
O=c1c(-c2ccccc2)coc2c(CN3CCCC3)c(O)ccc12,-1%,4%,28µM*,0%
COCC(=O)N(Cc1cc2cc(OC)ccc2[nH]c1=O)c1ccccc1OC,1%,-8%,28µM*,1%
O=C(O)c1nn(CC(=O)N2CCCCCC2)c(=O)c2ccccc12,2%,10%,28µM*,7%
O=c1[nH]c2ccccc2c2ccccc12,0%,1%,-23%,4%
COc1ccc(-c2nn(-c3ccccc3)cc2/C=C/C(=O)OCC(=O)Nc2ccc(C#N)cc2)cc1,-5%,-3%,28µM*,1%
CC1CCCCC12NC(=O)N(CC(=O)N1CCN(S(=O)(=O)c3ccc4c(c3)CCC4)CC1)C2=O (stereo not given),0%,9%,-1%,nt
Nc1ccc(-c2nc3ccc(C(=O)O)cc3s2)cc1,4%,-5%,-51%,2%
CCOC(=O)c1sc2nc(C)c3c(c2c1N)CC(C)(C)OC3,0%,1%,28µM*,4%
CN1CCN(c2c(F)cc3c(=O)c(C(=O)O)cn4c3c2SCC4)CC1,-2%,1%,28µM*,-2%
CCOC(=O)N1CCN(c2cc(N)c([N+](=O)[O-])cc2F)CC1,0%,-9%,0%,-3%
Cc1ccc(CNC(=O)c2ccc(N3CCC4(CC3)CC(c3ccccc3)=NO4)c(N)c2)cc1,1%,-27%,8.9µM*,nt
CC(=O)Oc1cccc(C(=O)Nc2ccc3c(c2)C(=O)N(CC2CCCO2)C3=O)c1 (stereo not given),0%,15%,32µM*,2%
CCN1C(=O)/C(=C/c2nc3ccccc3c(=O)n2-c2ccc(C)cc2)c2ccccc21,2%,1%,-1%,1%
Cc1ccsc1/C=N/NC(=O)Cc1ccc(Cl)cc1,6%,7%,10%,-1%
CCCCNC(=O)N(CC)c1c(N)n(Cc2ccccc2)c(=O)[nH]c1=O,0%,-3%,nt,3%
COc1cc2c(C(=O)O)c(C)n(CC(C)C)c2c2ccccc12,-1%,4%,35µM*,0%
COc1cc(NC(=O)COC(=O)c2ccccc2SCC(=O)N2CCCC2)cc(OC)c1,4%,-4%,-3%,nt
COC(=O)C1=CN(Cc2ccc(OC)c(OC)c2)C=C(C(=O)OC)C1c1cccc(OC)c1OC,-1%,0%,-2%,0%
CCCCCn1c(CN2CCN(C(=O)c3ccco3)CC2)nc2c1c(=O)n(C)c(=O)n2C,1%,-9%,-4%,0%
COc1ccc(OC(=O)/C=C/c2ccc([N+](=O)[O-])cc2)cc1,-1%,-14%,nt,1%
CCN(CC(=O)NCc1ccc(F)cc1)Cc1nc2cc(Cl)ccc2c(=O)[nH]1,1%,-2%,7.1µM*,-3%
CC1(C)C=C(c2ccc(C=O)s2)CC(C)(C)N1C=O,1%,6%,22µM*,nt
CCCC(=O)Nc1cccc(-c2nc3ccccc3o2)c1,1%,-25%,0%,-3%
CCc1ccc(OCc2cc(=O)n3c4c(sc3n2)CCCC4)cc1,nt,nt,-27%,nt
COC(=O)C1=C(C)NC2=C(C(=O)CCC2)C1c1cccs1 (stereo not given),1%,?,nt,-4%
CCOC(=O)C1CCN(C(=O)Cn2c(-c3cccs3)cc3cc(Cl)ccc32)CC1,nt,nt,35µM*,nt
